TGFb inhibitor – qHTS for Inhibitors of TGF-b | HepG2 CAGA-GFP TGF-b/SMAD3 reporter, GFP fluorescence, 18 h; TGF-beta stimulated, 500 pg/mL final | Potency, µM (titrated, usually from 46.1 µM), inactives show top-dose activity, negative = inhibition, usual class: inhibitors | 1.2% of 410,000 active | AID 588855, 2011; note: % is set by controls: 0 for no effect and ±100 for the full control effect; nearly all actives have a fitted effect of over 65% in size
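HEPG2 CAGA-GFP cells (1000/well, DMEM with 1% FBS) were pre-incubated 2 h at 37 degrees C, given compound by pin tool, then stimulated with TGF-beta at 500 pg/mL final for 18 h before per-cell GFP fluorescence imaging.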
HepG2 tox – qHTS for Inhibitors of TGF-b: Cytotox Counterscreen. HepG2 CAGA-GFP viability, ATP luminescence, 18 h. Potency, µM (doses to about 46.1 µM), inactives show at the top dose activity change, negative = cytotoxicity, hits mostly cytotoxic. AID 588856, 2011. 0.76% of 410,000 active
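HepG2 CAGA-GFP cells (1000/well, DMEM with 1% FBS) received compound, then TGF-beta at 500 pg/mL final, and were incubated 18 hours at 37 degrees C. Viability was read by CellTiter-Glo luminescence. Media-only wells were set as complete cell-killing and DMSO as no toxicity.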
Nrf2 ARE act – qHTS of Nrf2 Activators. AREc32 ARE-luciferase reporter (MCF7-derived line), luminescence, 24 h. Potency, µM (highest dose often 46.1 µM), without a hit: at the highest dose activation, actives largely listed as activators. 0.31% of 410,000 active. AID 624171, 2012; note: % of control where 0% means no effect; nearly all actives have a fitted effect of over 65% in size
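AREc32_Fluc, 1000 cells/well, OPTI-MEM + 5% FBS, o/n 37 deg C 5% CO2; 23 nL cpd by pin tool, 24 hr; Steady-Glo 30 min RT, luminescence.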
A549 tox – Nrf2 qHTS screen for inhibitors: counterscreen for cytotoxicity. A549 ARE-Fluc cells, CellTiter-Fluor viability, 18-24 h. 0.16% of 390,000 active. Potency, µM (top dose mostly 46 µM), without a hit: at the top dose activity change, negative = cytotoxicity, usual class: inhibitors; note: % is set by controls: 0 for no effect and ±100 for the full control effect
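A549 ARE-Fluc cells in 5% FBS OPTI-MEM, 5000 cells/well, rested 2 h then exposed to compounds in concentration-response for 18-24 h at 37 °C. Viability by CellTiter-Fluor fluorescence (Ex 405/Em 525) after 30 min; luciferase luminescence (BugLite, 15 min, RT) read afterwards.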
Nrf2 inh – Nrf2 qHTS screen for inhibitors; A549 ARE-Fluc reporter, luciferase luminescence, 18-24 h; Potency, µM (titrated, usually from 46 µM), for the others: at the top dose activity change, negative = inhibition, hits mostly inhibitors; 2.1% of 360,000 active; AID 504444, 2011; note: % is set by controls: 0 for no effect and ±100 for the full control effect; nearly all actives have a fitted effect of over 60% in size
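A549 ARE_Fluc cells (5000/well, 5% FBS OPTI-MEM) pre-incubated 2 h, then treated with compounds 18-24 h at 37C/5% CO2 in concentration-response. CellTiter-Fluor viability read first; BugLite luciferase luminescence after 15 min at room temperature gives Nrf2 activity.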
* marks the source's active call; other numbers are inactive results; ? = inconclusive; nt = no result given; ! = a repeat was not active; [ ] = remark or other dose. A selection: hits, their analogues and other compounds. The true share with any hit is near 3.6%. Calls come from the whole dose curve; as a rule, active = well fitted curve in the direction sought with a large enough effect; inconclusive = small, poorly fitted or top-dose-only effect, or another doubt; inactive = no such curve, though single readings can be large; an effect the other way counts as inactive or inconclusive. Potency is the fitted concentration of half-maximal effect.

SMILES	TGFb inhibitor	HepG2 tox	Nrf2 ARE act	A549 tox	Nrf2 inh
Cc1ccc(/C=C/C(=O)N2CCN(c3ncccn3)CC2)o1	10µM*	-27%	?	6%	-3%
CN1OC[C@@H]2CN(S(=O)(=O)c3ccccc3)[C@H](c3ccc(-n4ccnc4)cc3)C[C@@H]21	-10%	-6%	0%	nt	nt
Cc1ccc(S(=O)(=O)N2CCN(C(=O)CSC(=S)N3CCCC3)CC2)c(C)c1	11µM*	10µM*	11%	0%	?
CC1CCC(C(C)C)C(OC(=O)COC(=O)c2ccc(N)cc2)C1 (configuration not stated)	?	-47%	0%	-1%	?
O=C(NCC1CCCO1)c1cccc(NC(=O)c2cccs2)c1 (configuration not stated)	-14%	8%	12%	-3%	2%
COc1cc(CCc2ccccc2)c(C(=O)O)c(O)c1C/C=C(/C)CCC=C(C)C	13µM*	14µM*	-1%	-3%	?
CC(CCc1ccccc1)NC(=S)NC(=O)c1ccco1 (configuration not stated)	-2%	-12%	5%	11%	-9%
O=C(NC(c1ccc(F)cc1)c1ccc2ccccc2n1)C1CCN(Cc2ccc3ccccc3n2)CC1 (configuration not stated)	13µM*	-47%	6%	nt	nt
CCOC(=O)c1ccc(N2C(=O)c3n[nH]c(C)c3C2c2ccccn2)cc1 (configuration not stated)	-7%	-11%	3%	4%	7%
O=S(=O)(c1ccccc1F)N1CCN(CCOc2ccccc2)CC1	-18%	-15%	0%	-3%	?
COC(=O)Nc1nc2c(C)cccc2s1	23%	-8%	?	-2%	18%
COc1ccc(C(=O)NC(=S)N(Cc2ccccc2)Cc2ccccc2)cc1	?	-24%	5%	-23%	18µM*
COc1cc(SC#N)ccc1N=Cc1c(C)[nH]n(-c2ccc(C)c(C)c2)c1=O	?	8.9µM*	8%	-17%	9%
c1ccc(CNc2ncnc3c2oc2ccccc23)nc1	?	-6%	5%	12%	?
O=C(CN1C(=O)COc2ccccc21)N1CCCc2ccccc21	-1%	0%	0%	?	23µM*
O=C(Nc1ccc2nc3n(c(=O)c2c1)CCCC3)c1cccc([N+](=O)[O-])c1	0%	-5%	2%	-4%	2%
CCOC(=O)C1=C(C2=CCCCC2)c2ccc(OC)cc2N(S(=O)(=O)C(F)(F)F)C1C(=O)OCC (configuration not stated)	14µM*	-30%	?	-7%	20%
COc1cc(OC)c(NC(=O)c2cc3ccccc3cc2O)cc1Cl	?	-27%	23%	-27%	26µM*
CC(=O)N(Cc1ccccn1)Cc1ccco1	-15%	0%	0%	0%	-5%
CCCCN(CCCC)S(=O)(=O)c1ccc(C(=O)Nc2nnc(CSC)o2)cc1	?	-29%	0%	-24%	7.3µM*
Cc1nc2ccccc2c2oc(C(=O)NCCCN3CC(C)CC(C)C3)cc12 (configuration not stated)	-10%	-22%	7%	-11%	3%
C=CCSc1nc2ccccc2n1C(=O)/C=C/c1cc(OC)c(OC)c(OC)c1	?	11µM*	?	?	?
COc1cccc(NC(=O)[C@@H]2CCCN2C(=O)C2CCN(S(=O)(=O)c3ccc(C)cc3)CC2)c1	1%	3%	0%	-10%	-15%
O=C(Nc1ccccc1C(=O)Nc1ccccc1)c1cccs1	0%	-38%	0%	-2%	-10%
CCCCNC1=CC(=O)C(=O)c2ccccc21	3.5µM*	7.1µM*	-4%	?	?
SMILES	TGFb inhibitor	HepG2 tox	Nrf2 ARE act	A549 tox	Nrf2 inh
COc1cc(/C(C)=N/NC(=S)NC(C)C)cc(OC)c1OC	10µM*	-37%	4%[9.22 µM]	14%	?
Clc1ccccc1C(c1ccccc1)(c1ccccc1)n1ccnc1	?	20µM*	3%	5%	?
O=C(c1cc(-c2ccc(O)cc2)on1)N1CCCCCC1	4%	-8%	2%	-10%	?
O=C(CSc1nc2ccccc2c(=O)n1-c1ccc(SC(F)F)cc1)Nc1ccc(N2CCOCC2)cc1	6%	-8%	0%	1%	-9%
COc1ccc(NC(=O)c2cc([N+](=O)[O-])ccc2O)cc1	11µM*	10µM*	-5%	?	?
O=C(CCc1ccccc1)NNC(=S)NC(=O)c1ccccc1	?	-5%	0%	-21%	?
COc1ccc(N/N=C(/C(C)=O)N2CCCc3ccccc32)cc1	-4%	9%	0%	-8%	6.5µM*
Cn1ccc2c(N3c4ccccc4CCc4ccccc43)cc3c(c21)C1CCC3O1 (configuration not stated)	?	7.1µM*	-3%	nt	nt
CS(=O)(=O)c1ccc(S(=O)CC(=O)Oc2ccc(Cl)cc2)c([N+](=O)[O-])c1 (configuration not stated)	?	18µM*	?	?	?
NS(=O)(=O)c1ccc(Sc2nc3ccccc3s2)c([N+](=O)[O-])c1	?	13µM*	?	-18%	?
C#CCCc1ccccc1/C=[N+](/C)[O-]	16µM*	-94%	0%	-8%	?
COc1cc(CN2CCC(C(=O)NC(c3ccc(-c4ccccc4)cc3)c3cnccn3)CC2)cc(OC)c1 (configuration not stated)	?	22µM*	13%	nt	nt
CC1CCCCC12NC(=O)N(CC(=O)N1CCN(Cc3ccc(C#N)cc3)CC1)C2=O (configuration not stated)	-32%	-44%	0%	0%	5.8µM*
COc1ccc(CNCCC(c2ccc(OC(C)C)cc2)c2ccccc2OC)cc1 (configuration not stated)	?	-79%	-3%	0%	2%
COc1ccc(-c2onc(C)c2-c2cnn(-c3ccccc3)c2)c(O)c1C	8%	-15%	0%	-4%	-1%
Cc1ccc(C)c(Cn2c(=O)n(CCCCC(=O)NCc3ccccc3Cl)c(=O)c3ccccc32)c1	-16%	-7%	0%	-7%	6%
COc1ccc(S(=O)(=O)Cc2ccc(C(=O)NC3CCCCC3)o2)cc1	-5%	-1%	0%	1%	15µM*!
COc1ccc(OC)c(NC(=O)CSc2nncc3ccccc23)c1	14%	23%	0%	?	-10%
